Reference: PubChem BioAssay
The other results are listed elsewhere or left out. Active and inactive are the calls of the source. Cut-off read from the data, not from the text of the source, unless noted: active = inhibition above about 25%; inactive = the rest.

Assays:
[1] = target: Nuclear receptor coactivator 1 (Homo sapiens) (UniProt Q15788); assay: NCOA1 GAL4-fusion reporter inhibition – cell-based, luminescence, quadruplicate, confirmation (AID 588820;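 active = mean inhibition above 46.68%, the untreated control wells mean plus 3 SD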;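 note: 0% = DMSO wells and 100% = gossypol 36 µM treated wells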); settings: HEK293 GAL4-SRC1 luciferase reporter, at 3.6 µM, hits give high values
Nuclear receptor coactivator 1 (Homo sapiens), sequence (Q15788 whole entry, looked up, the tested form may be a part): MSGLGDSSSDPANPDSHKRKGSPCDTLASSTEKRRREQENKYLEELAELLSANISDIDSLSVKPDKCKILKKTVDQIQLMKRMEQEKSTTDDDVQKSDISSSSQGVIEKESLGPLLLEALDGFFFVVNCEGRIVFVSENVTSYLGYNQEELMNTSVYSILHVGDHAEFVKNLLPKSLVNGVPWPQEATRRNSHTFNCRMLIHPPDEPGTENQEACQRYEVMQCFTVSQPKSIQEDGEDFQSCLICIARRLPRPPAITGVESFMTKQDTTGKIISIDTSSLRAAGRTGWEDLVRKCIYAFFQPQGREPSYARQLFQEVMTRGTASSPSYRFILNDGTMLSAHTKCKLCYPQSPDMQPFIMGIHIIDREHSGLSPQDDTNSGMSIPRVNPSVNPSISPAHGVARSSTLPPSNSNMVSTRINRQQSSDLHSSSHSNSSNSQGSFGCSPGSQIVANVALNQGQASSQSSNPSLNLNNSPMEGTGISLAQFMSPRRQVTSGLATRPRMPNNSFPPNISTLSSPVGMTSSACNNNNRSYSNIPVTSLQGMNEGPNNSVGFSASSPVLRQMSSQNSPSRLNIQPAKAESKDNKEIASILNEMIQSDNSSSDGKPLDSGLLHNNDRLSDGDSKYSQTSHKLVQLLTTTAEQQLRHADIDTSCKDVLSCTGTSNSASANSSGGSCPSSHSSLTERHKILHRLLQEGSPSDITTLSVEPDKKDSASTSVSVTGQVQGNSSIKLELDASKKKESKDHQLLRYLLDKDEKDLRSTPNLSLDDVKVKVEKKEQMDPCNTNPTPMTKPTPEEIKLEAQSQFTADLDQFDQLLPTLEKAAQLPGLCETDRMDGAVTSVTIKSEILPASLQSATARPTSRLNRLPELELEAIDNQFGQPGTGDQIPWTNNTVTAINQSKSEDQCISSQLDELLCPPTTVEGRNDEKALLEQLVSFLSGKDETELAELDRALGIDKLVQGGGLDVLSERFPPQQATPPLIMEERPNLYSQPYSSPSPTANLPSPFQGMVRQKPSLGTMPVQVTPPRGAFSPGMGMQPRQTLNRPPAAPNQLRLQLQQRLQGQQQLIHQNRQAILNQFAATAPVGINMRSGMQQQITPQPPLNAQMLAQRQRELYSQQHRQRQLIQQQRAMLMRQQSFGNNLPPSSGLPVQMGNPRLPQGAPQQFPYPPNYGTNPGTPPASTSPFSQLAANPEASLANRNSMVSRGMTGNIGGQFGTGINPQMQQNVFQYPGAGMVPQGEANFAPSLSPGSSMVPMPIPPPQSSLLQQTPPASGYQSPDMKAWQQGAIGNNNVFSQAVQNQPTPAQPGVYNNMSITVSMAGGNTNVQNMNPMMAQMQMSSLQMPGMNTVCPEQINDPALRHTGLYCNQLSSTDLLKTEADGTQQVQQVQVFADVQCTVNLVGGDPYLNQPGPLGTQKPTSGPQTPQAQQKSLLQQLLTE

[2] = repression of VP16-driven luciferase reporter – cell-based, luminescence, high throughput, counter-screen for SRC1 inhibitor project (AID 588824); settings: cell-based VP16 transactivation luciferase luminescence; at 3.6 µM; hits give high values
[3] = StAR promoter reporter inhibitors, counter-screen for LRH-1 inverse agonist project, cell-based, luminescence, high throughput (AID 651611; in the data active = inhibition above about 28%); settings: StAR promoter luciferase reporter counterscreen, at 3.6 µM, hits give high values
[4] = target: Nuclear receptor subfamily 5 group A member 2 (Homo sapiens) (UniProt O00482); assay: NR5A2 activity suppression in reporter cells – cell-based, luminescence, confirmation (AID 651613; in the data active = inhibition above about 42%;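 note: HEK293T cells co-transfected with LRH-1 and StAR promoter luciferase reporter; 0% = vehicle wells and 100% = parental cells lacking receptor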); settings: cell-based LRH-1 luciferase reporter, inverse agonism; at 3.6 µM; hits give high values
Nuclear receptor subfamily 5 group A member 2 (Homo sapiens), sequence (O00482 whole entry, looked up): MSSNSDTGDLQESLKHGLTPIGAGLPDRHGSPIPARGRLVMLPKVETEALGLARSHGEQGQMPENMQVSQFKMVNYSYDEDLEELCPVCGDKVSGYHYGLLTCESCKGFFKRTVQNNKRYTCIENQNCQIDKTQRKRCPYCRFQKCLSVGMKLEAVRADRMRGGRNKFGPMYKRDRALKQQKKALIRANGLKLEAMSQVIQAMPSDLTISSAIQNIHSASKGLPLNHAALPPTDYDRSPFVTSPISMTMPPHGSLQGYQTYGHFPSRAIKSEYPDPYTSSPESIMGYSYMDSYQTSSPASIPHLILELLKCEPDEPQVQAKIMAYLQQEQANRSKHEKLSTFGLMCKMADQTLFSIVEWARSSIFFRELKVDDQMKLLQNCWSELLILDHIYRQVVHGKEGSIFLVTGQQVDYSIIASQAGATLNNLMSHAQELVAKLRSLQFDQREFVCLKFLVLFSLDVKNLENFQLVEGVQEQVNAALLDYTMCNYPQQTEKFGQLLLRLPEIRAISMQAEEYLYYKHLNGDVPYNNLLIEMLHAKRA

[5] = target: Steroidogenic factor 1 (Homo sapiens) (UniProt Q13285); assay: inverse agonism at SF1 nuclear receptor – cell-based, luminescence, high throughput, counter-screen for LRH-1 inverse agonist project (AID 651614; in the data active = inhibition above about 44%;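 note: cells cotransfected with StAR promoter reporter and SF1 expression vector; 0% = vehicle on cells with receptor and 100% = vehicle on cells lacking receptor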); settings: cell-based SF1 luciferase reporter, at 3.6 µM, hits give high values
Steroidogenic factor 1 (Homo sapiens), sequence (Q13285 whole entry, looked up, the tested form may be a part): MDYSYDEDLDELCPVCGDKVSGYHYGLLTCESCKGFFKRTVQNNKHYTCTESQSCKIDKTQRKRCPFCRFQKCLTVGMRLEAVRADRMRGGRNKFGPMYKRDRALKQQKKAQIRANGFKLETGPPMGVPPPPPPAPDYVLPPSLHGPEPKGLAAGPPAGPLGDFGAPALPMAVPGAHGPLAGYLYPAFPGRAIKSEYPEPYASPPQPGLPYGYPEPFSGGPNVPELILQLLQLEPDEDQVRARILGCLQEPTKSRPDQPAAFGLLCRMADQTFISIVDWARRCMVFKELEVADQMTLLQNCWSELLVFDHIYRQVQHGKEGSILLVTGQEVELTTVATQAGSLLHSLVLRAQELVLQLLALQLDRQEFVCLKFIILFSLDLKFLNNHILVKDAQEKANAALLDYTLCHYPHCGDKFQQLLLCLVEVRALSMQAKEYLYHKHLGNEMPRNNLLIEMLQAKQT

[6] = compounds suppressing VP16-driven luciferase signal – cell-based, luminescence, high throughput, counter-screen for LRH-1 inverse agonist project (AID 651615; in the data active = inhibition above about 33%); settings: Gal4-VP16 luciferase reporter cells, at 3.6 µM, hits give high values
[7] = system: transactivating tegument protein VP16 (Human herpesvirus 1); assay: compounds suppressing VP16-driven luciferase signal – cell-based, luminescence, single concentration, counter-screen for SRC2 inhibitor project (AID 652007; in the data active = inhibition above about 36%); settings: cell-based VP16 transactivation luciferase reporter, at 8.9 µM, hits give high values
[8] = target: Nuclear receptor coactivator 2 (Homo sapiens) (UniProt Q15596); assay: inhibition of GAL4-SRC2 driven luciferase expression – cell-based, luminescence, HEK293, triplicate, confirmation (AID 652008;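 active = mean inhibition above 46.5%, the solvent-only control mean plus 3 SD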;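 note: 0% = DMSO-treated cells and 100% = Gossypol at 36 µM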); settings: HEK293 GAL4-SRC2 luciferase reporter, at 8.9 µM, hits give high values
Nuclear receptor coactivator 2 (Homo sapiens), sequence (Q15596 whole entry, looked up, the tested form may be a part): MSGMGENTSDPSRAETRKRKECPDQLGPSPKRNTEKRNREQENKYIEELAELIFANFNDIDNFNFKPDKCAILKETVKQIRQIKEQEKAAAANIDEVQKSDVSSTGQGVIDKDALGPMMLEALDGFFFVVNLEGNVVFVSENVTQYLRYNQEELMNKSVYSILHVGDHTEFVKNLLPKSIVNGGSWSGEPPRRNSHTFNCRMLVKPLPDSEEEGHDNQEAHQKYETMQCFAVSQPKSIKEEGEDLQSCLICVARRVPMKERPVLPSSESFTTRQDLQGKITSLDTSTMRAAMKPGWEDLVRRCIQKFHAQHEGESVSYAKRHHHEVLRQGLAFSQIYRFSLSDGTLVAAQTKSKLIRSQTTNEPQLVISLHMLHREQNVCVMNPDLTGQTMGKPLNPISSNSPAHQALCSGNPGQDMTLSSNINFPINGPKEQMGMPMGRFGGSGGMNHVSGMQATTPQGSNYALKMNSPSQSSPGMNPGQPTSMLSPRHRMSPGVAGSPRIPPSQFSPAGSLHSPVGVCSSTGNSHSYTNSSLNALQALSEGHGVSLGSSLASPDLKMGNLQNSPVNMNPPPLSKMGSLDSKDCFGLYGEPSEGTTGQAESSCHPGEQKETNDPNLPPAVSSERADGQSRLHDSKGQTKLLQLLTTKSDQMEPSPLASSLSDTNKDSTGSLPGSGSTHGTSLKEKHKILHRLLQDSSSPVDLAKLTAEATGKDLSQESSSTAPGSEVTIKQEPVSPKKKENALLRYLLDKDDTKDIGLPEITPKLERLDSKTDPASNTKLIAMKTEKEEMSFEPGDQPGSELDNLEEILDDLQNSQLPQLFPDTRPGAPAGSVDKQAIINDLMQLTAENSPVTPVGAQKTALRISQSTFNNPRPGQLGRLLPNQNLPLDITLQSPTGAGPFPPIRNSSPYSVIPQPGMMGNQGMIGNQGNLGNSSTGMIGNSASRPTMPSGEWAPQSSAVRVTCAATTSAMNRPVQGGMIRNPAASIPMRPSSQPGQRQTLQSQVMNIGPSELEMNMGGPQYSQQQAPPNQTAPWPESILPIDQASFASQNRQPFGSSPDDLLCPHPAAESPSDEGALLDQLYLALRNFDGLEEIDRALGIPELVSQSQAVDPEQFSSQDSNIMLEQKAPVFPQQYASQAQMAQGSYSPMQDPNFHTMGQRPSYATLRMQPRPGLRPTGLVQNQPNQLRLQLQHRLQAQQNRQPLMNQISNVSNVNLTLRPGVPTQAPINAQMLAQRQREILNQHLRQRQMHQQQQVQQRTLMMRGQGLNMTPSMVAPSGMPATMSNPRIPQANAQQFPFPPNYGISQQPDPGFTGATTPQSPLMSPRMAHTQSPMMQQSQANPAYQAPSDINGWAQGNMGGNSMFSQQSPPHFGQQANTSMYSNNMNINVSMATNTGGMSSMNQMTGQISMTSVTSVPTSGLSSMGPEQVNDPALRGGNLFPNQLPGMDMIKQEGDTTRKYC

[9] = reduced OD of V66 E. coli with T4 gene 2 phage – absorbance, RecBCD inhibitor project, confirmation (AID 651982;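 active = mean inhibition over triplicates exceeding the hit threshold derived in the original primary screen, cut at about 11% in these data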); settings: E. coli V66 + T4 2- phage, growth OD; at 11.9 µM; hits give high values
[10] = bacterial growth inhibition – absorbance, high throughput, counter-screen for RecBCD inhibitor project (AID 651983; in the data active = inhibition above about 20%;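 note: E. coli strain V66 grown with compound alone and no phage infection; 0% = bacteria with DMSO vehicle only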); settings: E. coli viability, absorbance (OD) growth; at 11.9 µM; hits give high values
[11] = reduced optical density, T4-challenged addAB+ bacteria – absorbance, E. coli V3065, T4 phage, counter-screen for RecBCD inhibitor project, confirmation (AID 651984;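 active = mean inhibition above the solvent-only control wells' mean plus 3 SD, cut at about 22% in these data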;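 note: higher means less bacterial growth from phage killing when AddAB is blocked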); settings: E. coli expressing H. pylori AddAB + T4 phage, OD growth; at 11.9 µM; hits give high values; gene 2 mutant T4, recBCD-deleted host

Measured: inhibition

CN(C)CCNc1ccc2ncn3c4ccc(O)cc4c(=O)c1c23
inactive: [1] 23.2%
active: [2] 52.9% | [3] 49.3% | [4] 81.6% | [5] 80.5% | [6] 79.9%

CN(C(=O)c1cccc(NC(=O)Cc2ccc(NC(=O)C3CCCN(C(=O)CCc4ccccc4)C3)cc2)c1)C1CCCCC1 (stereo not drawn)
active: [2] 28% | [4] 49.4% | [5] 48.5% | [6] 45.2%
inactive: [1] 6.53% | [3] 24.3%

COc1ccc(-c2coc3c(C(=O)NCc4ccc(OC)c(OC)c4)cccc23)c(C)c1
active: [2] 41.2% | [3] 28% | [4] 80.8% | [5] 49% | [6] 57.8%
inactive: [1] -32%

COc1ccc(CCNc2c(C)c(C)nc3ncnn23)cc1
active: [2] 29.1% | [4] 58.5% | [5] 62.6%
inactive: [1] -13.9%

CC1CCN(c2ccc(-c3cccc(NC(=O)C(F)(F)F)c3)nn2)CC1
active: [8] 60%
inactive: [1] -55.7% | [2] -29.6% | [7] -9.14%

Cc1ccc(Oc2ccc(C(=O)NCc3ccncc3)cc2)cc1
inactive: [1] 2.24% | [2] 23.4% | [3] 10.2% | [7] 7.11% | [8] 21.1%
active: [4] 76.8% | [5] 67.9% | [6] 52.9%

Cc1ncc(CO)c(/C=N/Nc2ccc(C(F)(F)F)cn2)c1O
active: [3] 71.1% | [4] 84% | [5] 70.5% | [6] 65.7%
inactive: [1] 11.6% | [2] 18.7% | [7] 8.88% | [8] 38.8%

C=C1C(=O)C23CCC4C(C)(C(=O)OC)CCCC4(C)C2CCC1(O)C3 (stereo not drawn)
active: [2] 53.7% | [3] 67.4% | [4] 70.5% | [5] 82.1% | [6] 74% | [7] 83.1% | [8] 98.2%
inactive: [1] -0.73%

Cc1sc2ncnc(N3CCC(C(=O)N(C)CC(=O)Nc4cccc(F)c4)CC3)c2c1C
inactive: [1] 33.5% | [2] 22.7% | [7] -11.2% | [8] 25.1%

C=C1C(=O)C23C(O)C1CCC2C12COC3(O)C(O)C1C(C)(C)CCC2O (stereo not drawn)
inactive: [1] -16% | [2] -9.14% | [7] 2.43% | [8] 25.9%

O=C(CCl)Nc1ccc(Oc2cnc3ccccc3n2)cc1
active: [3] 43.6% | [4] 74.4% | [5] 77.4% | [8] 46.6%
inactive: [1] 4.66% | [2] 2.08% | [6] 18.3% | [7] 19.5%

Cc1ccc(OCC(=O)NC(=S)Nc2ccccn2)c(Br)c1
inactive: [1] -49% | [2] -39.2% | [7] 20.5% | [8] 37.7%

CN(C)S(=O)(=O)N1CCC(Oc2cccc(C(=O)NC3CCCCC3)c2)CC1
inactive: [1] -42% | [2] 22% | [7] 4.19% | [8] 13.4%

CC(=O)Nc1ccc(OCC(=O)Nc2ccc(Cl)c(S(=O)(=O)N3CCOCC3)c2)cc1
inactive: [1] -7.7% | [7] -7.09% | [8] 19.6%
active: [2] 27.7%

CCN(C(=O)c1cc(S(=O)(=O)N2CCCCC2)c[nH]1)c1ccc(OC)cc1
inactive: [1] 28.1% | [2] 22.5% | [7] 8.33% | [8] 25.9%

NC(=S)NN=Cc1ccc(OC(=O)COc2cc(Cl)c(Cl)cc2Cl)cn1
inactive: [1] 23.4% | [2] 18.9% | [9] 1.21% | [10] 5.2%
active: [11] 23.4%

CN(C)CCN1C(=O)c2cccc3cc([N+](=O)[O-])cc(c23)C1=O
active: [2] 47.5% | [3] 67% | [4] 96.7% | [5] 84.4% | [6] 68.2%
inactive: [1] -146%

O=C(Nc1ccc(N2CCN(C(=O)c3ccco3)CC2)c(Cl)c1)c1cc2ccccc2o1
inactive: [1] -30.1% | [2] 6.89% | [8] 3.49%
active: [7] 53.3%

CN(c1ccc(C(=O)N2CCN(Cc3ccc4c(c3)OCO4)CC2)cc1)S(=O)(=O)c1ccccc1
inactive: [1] 14.7% | [2] 23% | [7] 31% | [8] 37.4%

Cc1ccc(C(=O)c2cccc(N)c2)cc1C
inactive: [1] -41.2% | [2] 3.5%
active: [7] 58% | [8] 76.3%

CCOC(=O)C1CCN(C(=O)c2ccc(OCC(=O)Nc3cccc(C(F)(F)F)c3)c(OC)c2)CC1
active: [2] 35.4%
inactive: [1] 4.29% | [7] 24.1% | [8] 45.3%

CC(=O)N1CCCC(c2cc(C(=O)Nc3ccccc3)no2)C1 (stereo not drawn)
inactive: [1] -48.3% | [2] -15.3% | [7] -36.7% | [8] 40.6%
